Results filed as inconclusive are left out. Some compounds were tested as several samples or in several runs, with calls that do not always agree. Active and inactive are the calls of the source. How the source made its calls, unless noted: active means hit-call score of the fitted dose curve at least 0.9, where 1 is the maximum; inconclusive means response in the unintended direction; inactive means score below 0.9.

Chain of zebrafish Thyroid Hormone Receptor alpha (TRa), thraa (gene 30670) (Q98867 whole entry, looked up, the tested form may be a part): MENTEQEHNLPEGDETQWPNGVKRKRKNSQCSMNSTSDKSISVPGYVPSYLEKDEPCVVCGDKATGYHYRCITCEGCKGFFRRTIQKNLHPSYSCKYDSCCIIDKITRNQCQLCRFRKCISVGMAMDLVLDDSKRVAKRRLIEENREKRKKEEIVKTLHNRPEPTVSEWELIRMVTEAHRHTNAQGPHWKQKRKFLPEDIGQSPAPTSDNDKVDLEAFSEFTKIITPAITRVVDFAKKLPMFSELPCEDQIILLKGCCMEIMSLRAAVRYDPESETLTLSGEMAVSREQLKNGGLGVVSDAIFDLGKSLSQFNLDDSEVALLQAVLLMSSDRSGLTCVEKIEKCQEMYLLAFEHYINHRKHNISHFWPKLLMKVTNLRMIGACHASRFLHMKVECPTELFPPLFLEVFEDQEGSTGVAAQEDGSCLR
Chain of zebrafish Thyroid Hormone Receptor beta (TRb), thrb (gene 30607) (Q9PVE4 whole entry, looked up): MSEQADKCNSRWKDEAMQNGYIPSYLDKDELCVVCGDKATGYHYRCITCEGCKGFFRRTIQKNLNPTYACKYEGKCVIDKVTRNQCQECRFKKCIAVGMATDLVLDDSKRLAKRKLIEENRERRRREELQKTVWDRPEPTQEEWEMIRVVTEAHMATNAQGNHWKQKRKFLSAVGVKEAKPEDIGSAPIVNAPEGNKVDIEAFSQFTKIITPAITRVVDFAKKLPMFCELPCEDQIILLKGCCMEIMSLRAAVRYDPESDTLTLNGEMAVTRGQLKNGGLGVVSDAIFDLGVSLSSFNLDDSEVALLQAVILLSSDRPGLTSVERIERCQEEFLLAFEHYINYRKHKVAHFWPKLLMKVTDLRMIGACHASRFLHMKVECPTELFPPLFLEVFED

One assay has as its target zebrafish Thyroid Hormone Receptor alpha (TRa), thraa (gene 30670) (UniProt Q98867). In words: ATG_zfTRa_XSP2: Attagene TRANS-FACTORIAL Multi-Species (XSP1) HepG2 Assay for zebrafish Thyroid Hormone Receptor alpha (TRa) (AID 2283832).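 Further: actives raise zebrafish TRa-Gal4 reporter transcript above DMSO baseline.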 The procedure, abridged:
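Readout is reporter mRNA induction, quantified by RT-PCR and capillary electrophoresis with fluorescent labelling, after 24 h compound exposure of transiently transfected HepG2 cells carrying NR-Gal4 chimera reporters. Activity fitted upward relative to DMSO.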
For `Clc1ccc(C(c2ccccc2Cl)C(Cl)Cl)cc1` (centres undefined), the call was inactive.

`O=c1c(O)c(-c2ccc(O)cc2)oc2cc(O)cc(O)c12`: the result was inactive.

The test system of the next assay is zebrafish Peroxisome Proliferator-activated Receptor gamma (PPARg), gene 557037. In words: ATG_zfPPARg_XSP2: Attagene TRANS-FACTORIAL Multi-Species (XSP2) HepG2 Assay for zebrafish Peroxisome Proliferator-activated Receptor gamma (PPARg) (AID 2283833).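 Further: reporter mRNA from a zebrafish PPARg GAL4 chimera measured by RT-PCR and capillary electrophoresis; actives increase reporter signal over DMSO so AC50 reflects activation.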 The procedure, abridged:
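After 24 h chemical exposure, RNA from transiently transfected HepG2 (chimeric NR-Gal4 TRANS reporters) was reverse-transcribed, PCR-amplified, 6-FAM-labelled, HpaI-cut and sized by capillary electrophoresis. Induction was scored in the positive direction relative to DMSO.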
Take `Oc1ccc2cc(SSc3ccc4cc(O)ccc4c3)ccc2c1`: the compound was called inactive.

Turning to `OCc1cccc(Oc2ccccc2)c1`, the outcome was inactive.

Take `BrCc1cccc(Oc2ccccc2)c1`: the result was inactive.

As for `Cc1cc(=O)oc2cc(N(C)C)ccc12`, the compound was classed as inactive.

For the compound `CCCCC(CC)COC(=O)c1ccc(O)cc1` (centres undefined), the AC50 was 60 µM (active).

For the compound `Clc1ccc(C(c2ccccc2Cl)C(Cl)Cl)cc1` (centres undefined), the call was inactive.

With `O=c1c(O)c(-c2ccc(O)cc2)oc2cc(O)cc(O)c12`, the result was inactive.

A further assay has as its system turtle Thyroid Hormone Receptor, alpha (TRa), gene 101949057. In words: ATG_trTRa_XSP2: Attagene TRANS-FACTORIAL Multi-Species (XSP1) HepG2 Assay for turtle Thyroid Hormone Receptor, alpha (TRa) (AID 2283834).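 Further: hits raise reporter mRNA over the DMSO baseline so AC50 marks activators.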 The procedure, abridged: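 Turtle TRa-Gal4 chimera activity in transfected human HepG2 cells: reporter transcripts quantified by RT-PCR, 6-FAM labelling and capillary electrophoresis 24 h post-dosing; positive direction versus DMSO, medium containing 3 nM 6-alpha-fluorotestosterone and 1.5 nM norgestrel.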
`Oc1ccc2cc(SSc3ccc4cc(O)ccc4c3)ccc2c1`: the AC50 is 26.8 µM (active) and the result was inactive.

For the compound `OCc1cccc(Oc2ccccc2)c1`, the outcome was inactive.

`BrCc1cccc(Oc2ccccc2)c1`: the compound was classed as inactive.

`Cc1cc(=O)oc2cc(N(C)C)ccc12`: the outcome was inactive.

Turning to `O=c1c(O)c(-c2ccc(O)cc2)oc2cc(O)cc(O)c12`, the compound was called inactive.

System in a further assay: not listed separately
As to the kind of experiment: ATG_M_61_XSP2: Attagene TRANS-FACTORIAL Multi-Species (XSP2) HepG2 Assay for M61 Transcription Factor (Internal Marker) (AID 2283835; active means hit-call score of the fitted dose curve at least 0.9, where 1 is the maximum; inactive means score below 0.9;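 further: reporter mRNA of an internal background marker read by RT-PCR and capillary electrophoresis; active means a rise in signal above the DMSO baseline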). The procedure, abridged:
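Transient MRTU transfection of human HepG2; 24 h chemical dosing with 3 nM 6-alpha-fluorotestosterone + 1.5 nM norgestrel added for AR stimulation. RNA isolated, RT, PCR, FAM-labelled, HpaI cut, CE read. Positive direction vs DMSO.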
With `Oc1ccc2cc(SSc3ccc4cc(O)ccc4c3)ccc2c1`, the result was inactive.

Consider `OCc1cccc(Oc2ccccc2)c1`, for which the outcome was inactive.

Take `BrCc1cccc(Oc2ccccc2)c1`: the compound was classed as inactive.

Regarding `Cc1cc(=O)oc2cc(N(C)C)ccc12`, the compound was called inactive.

`Clc1ccc(C(c2ccccc2Cl)C(Cl)Cl)cc1` (centres undefined): the call was inactive.

`O=c1c(O)c(-c2ccc(O)cc2)oc2cc(O)cc(O)c12`: the compound was classed as inactive.

A further assay concerns the target zebrafish Thyroid Hormone Receptor beta (TRb), thrb (gene 30607) (UniProt Q9PVE4). In words: ATG_zfTRb_XSP2: Attagene TRANS-FACTORIAL Multi-Species (XSP1) HepG2 Assay for zebrafish Thyroid Hormone Receptor beta (TRb) (AID 2283836).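 On AC50: potency for induction of reporter signal above DMSO so agonist direction.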 How it is done:
ATG_XSP2_multi-species_TRANS is a cell-based, multiplexed assay created by modifying the existing Attagene TRANS-FACTORIAL system to include a panel of nuclear receptors from some or all the following species: human (Homo sapiens), mouse (Mus musculus), frog (Xenopus laevis), zebrafish (Danio rerio), chicken (Gallus gallus), and turtle (Chrysemys picta). The ECOTOX-FACTORIAL format uses HepG2, a human liver cell line, with measurements taken at 24 hours after chemical dosing in a 24-well plate. Xsp2 included 3 nM 6-alpha-fluorotestosterone and 1.5 nM norgestrel to stimulate the androgen receptor.ATG_zfTRb_XSP2 is one of 29 assay components measured or calculated from the ATG_XSP2_multi-species_TRANS assay. It is designed to make measurements of mRNA induction, a form of inducible reporter, as detected with fluorescence intensity signals by Reverse transcription polymerase chain reaction (RT-PCR) and Capillary electrophoresis technology.The assay endpoint ATG_zfTRb_XSP2 was analyzed in the positive analysis fitting direction relative to DMSO as the negative control and baseline of activity. Using a type of inducible reporter, measures of mRNA for gain-of-signal activity can be used to understand the reporter gene at the transcription factor-level as they relate to the gene TR. Furthermore, this assay endpoint can be referred to as a primary readout, because this assay has produced multiple assay endpoints where this one serves a reporter gene function. To generalize the intended target to other relatable targets, this assay endpoint is annotated to the nuclear receptor intended target family, where the subfamily is non-steroidal.
Human liver HepG2 cells are transiently transfected with multiple reporter transcription units (MRTUs) in 6-well plates using FuGene 6 reagent (Roche; 3 ml FuGene/1 mg DNA). The MRTU constructs are regulated by a cis-regulating element (promoter). […] A major difference between the CIS and TRANS system is that in CIS activities of endogenous TFs are measured, whereas the TRANS assay evaluates changes in activities of exogenous, chimeric NR-Gal4 proteins. […] At the end of 24 hour incubation, total RNA was isolated using TriZol reagent (Invitrogen). The isolated RNA is then reverse-transcribed using oligo(dT) primer and Mo-MLV reverse transcriptase (Invitrogen) with DNAse I (Ambion) treatment for 30 min. The one-tenth of the produced cDNA was amplified by PCR using Taq DNA polymerase (Invitrogen) and two reporter sequence-specific primers. The PCR products were fluorescently labeled by primer extension with 6-arboxyfluorescein (6-FAM) 5'-labeled reporter sequence-specific primer (2 min at 95 C, 20 s at 68 C and 10 min at 72 C) and these products were digested with 5U of HpaI (New England Biolabs) for 2h at 37 C. The fragments were purified using Qiaquick PCR columns (Qiagen), analyzed on an ABI 3130xL genetic analyzer (Applied Biosystems) with peak positions identified by using a set of X-rhodamine (ROX)-labeled MapMarker1000 molecular weight standards (BioVentures). The raw capillary electrophoresis data was processed using Attagraph software (Attagene).
For `Oc1ccc2cc(SSc3ccc4cc(O)ccc4c3)ccc2c1`, the AC50 is 154 µM (active) and the compound was called inactive.

`OCc1cccc(Oc2ccccc2)c1`: the compound was classed as inactive.

In the case of `BrCc1cccc(Oc2ccccc2)c1`, the outcome was inactive.

For the compound `Cc1cc(=O)oc2cc(N(C)C)ccc12`, the compound was called inactive.

On to `CCCCC(CC)COC(=O)c1ccc(O)cc1` (centres undefined), for which the call was inactive.

For `Clc1ccc(C(c2ccccc2Cl)C(Cl)Cl)cc1` (centres undefined), the compound was classed as inactive.

For the compound `O=c1c(O)c(-c2ccc(O)cc2)oc2cc(O)cc(O)c12`, the result was inactive.

System in another assay: not listed separately
As to the kind of experiment: ATG_XTT_Cytotoxicity_XSP2: Cytotoxicity Assessment in the Attagene TRANS-FACTORIAL Multi-Species (XSP2) HepG2 Assay (AID 2283837). The procedure, abridged:
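XTT-based cell number read-out in human HepG2 liver cells carrying transfected reporter units, measured 24 h after chemical dosing. Activity is signal loss versus DMSO baseline.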
For `Oc1ccc2cc(SSc3ccc4cc(O)ccc4c3)ccc2c1`, the call was inactive.

Regarding `OCc1cccc(Oc2ccccc2)c1`, the compound was called inactive.

For the compound `Cc1cc(=O)oc2cc(N(C)C)ccc12`, the result was inactive.

As to `Clc1ccc(C(c2ccccc2Cl)C(Cl)Cl)cc1` (centres undefined), the AC50 is 100 µM (active).

For the compound `O=c1c(O)c(-c2ccc(O)cc2)oc2cc(O)cc(O)c12`, the compound was called inactive.

Broadly, the AC50 is the concentration at which the activity in the assay is half-maximal.
